PubChem BioAssay
Values without a mark were called inactive. No rule for the calls is given here. Non-standard residues stand in square brackets, D forms with d. Residues, ends and D or L forms follow the SMILES beside them. Orn = NCCC[CH](N)C(=O)O

system: Aerobactin synthetase IucA (Klebsiella pneumoniae hvKP1); experiment: Biochemical IucA enzyme inhibition primary screen of the Spectrum library (AID 1346200); details: malachite green pyrophosphate, A620, at 8 µM, hits give low values;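 also: 100% = wells without compound and 0% = wells lacking enzyme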

**Q.** Which activity remaining does the source give for `O=c1cc(-c2cccc(O)c2)oc2ccc(O)cc12` here?
**A.** 101%

**Q.** With `CC(C)(Oc1ccc(Cl)cc1)C(=O)O` as the molecule, how does the activity remaining read?
**A.** 122%

**Q.** Which activity remaining does the source give for `CC1(C)O[C@H]2[C@H](O)C[C@](O)(C(N)=O)C[C@H]2O1` here?
**A.** 109%

**Q.** Which activity remaining does the source give for `CCC(=O)O[C@]1(C(=O)CCl)[C@@H](C)CC2C3CCC4=CC(=O)C=C[C@]4(C)[C@@]3(F)[C@@H](O)C[C@@]21C` (stereo not given in full) here?
**A.** 112%

**Q.** `CC(C)CC1NC(=O)C(CCCN)NC(=O)C(C(C)C)NC(=O)C2CCCN2C(=O)C(Cc2ccccc2)NC(=O)C(CC(C)C)NC(=O)C(CCCN)NC(=O)C(C(C)C)NC(=O)C2CCCN2C(=O)C(Cc2ccccc2)NC1=O` (stereo not given) (cyclo(FPV[Orn]LFPV[Orn]L); configuration not given here) was tested. Which activity remaining did it give?
**A.** 122%

**Q.** Which activity remaining does the source give for `COc1ccc(/C=C/C(=O)c2ccc(O)cc2O)cc1OC` here?
**A.** 93.4%

**Q.** Which activity remaining does the source give for `S=P(N1CC1)(N1CC1)N1CC1` here?
**A.** 89.8%

**Q.** Which activity remaining does the source give for `C[N+](C)(C)CCOP(=O)([O-])OP(=O)(O)OC[C@H]1OC(n2ccc(N)nc2=O)[C@H](O)[C@@H]1O` (stereo not given in full) here?
**A.** 118%

**Q.** With `OCc1c[nH]c2ccccc12` as the molecule, how does the activity remaining read?
**A.** 118%

**Q.** How did the activity remaining turn out when `C=C1C(=O)[C@]23[C@H](O)[C@H]1CC[C@H]2[C@@]12COC3(O)[C@H](O)[C@@H]1C(C)(C)CC[C@@H]2O` was run?
**A.** 98.4%

**Q.** With `FC(F)(F)COCC(F)(F)F` as the molecule, how does the activity remaining read?
**A.** 120%

**Q.** For `CCOC(=O)[C@H](CCc1ccccc1)N[C@@H](C)C(=O)N1Cc2ccccc2C[C@H]1C(=O)O`, which activity remaining is on record?
**A.** 95.9%

**Q.** With `Cc1cc(=O)c2c(O)cc(O)c(C)c2o1` as the molecule, how does the activity remaining read?
**A.** 99.3%

**Q.** `C=CCCCCCCCCCCCC(O)CC(O)CO` (stereo not given) (tested in a mixture with another compound) was tested. Which activity remaining did it give?
**A.** 85.4%

**Q.** For `C=C1CCC(C2CC(=O)OC2=O)C(=O)CCC2C1CC2(C)C` (stereo not given), which activity remaining is on record?
**A.** 111%

**Q.** With `COc1ccc2c(c1)OCc1c-2oc2cc(OC)ccc12` as the molecule, how does the activity remaining read?
**A.** 90.7%

**Q.** With `COc1cc(O)cc(/C=C/c2ccccc2)c1` as the molecule, how does the activity remaining read?
**A.** 104%

**Q.** With `CC(=O)C1CCC2C3CC(=O)C4=CC(=O)CCC4(C)C3CCC12C` (stereo not given) as the molecule, how does the activity remaining read?
**A.** 98.9%

**Q.** How did the activity remaining turn out when `CC(=O)N=c1sc(S(N)(=O)=O)nn1C` was run?
**A.** 86.3%

**Q.** For `COc1ccc2cc1Oc1ccc(cc1)C[C@H]1c3cc(c(OC)cc3CCN1C)Oc1c(OC)c(OC)cc3c1[C@H](C2)N(C)CC3`, which activity remaining is on record?
**A.** 108%

**Q.** How did the activity remaining turn out when `COc1ccc2cc1Oc1ccc(cc1)C[C@H]1c3c(cc4c(c3Oc3cc5c(cc3OC)CCN(C)[C@@H]5C2)OCO4)CCN1C` was run?
**A.** 115%

**Q.** With `CC(=O)O[C@@H]1CC2C(C)(C)CCC(=O)[C@]2(C)C2CC[C@@]3(C)[C@H](c4ccoc4)OC(=O)C4OC43[C@@]21C` (stereo not given in full) as the molecule, how does the activity remaining read?
**A.** 113%

**Q.** Which activity remaining does the source give for `O=C(/C=C/c1ccc(O)c(O)c1)O[C@@H]1C[C@](O)(C(=O)O)C[C@@H](O)[C@H]1O` here?
**A.** 103%

**Q.** With `CC(C(=O)O)c1ccc2c(c1)[nH]c1ccc(Cl)cc12` (stereo not given) as the molecule, how does the activity remaining read?
**A.** 109%

**Q.** With `COc1cc(O)c2c(=O)cc(-c3ccc(OC)c(-c4c(O)cc(O)c5c(=O)cc(-c6ccc(O)cc6)oc45)c3)oc2c1` as the molecule, how does the activity remaining read?
**A.** 118%

**Q.** How did the activity remaining turn out when `CC1CC2C3CCC4=CC(=O)C=C[C@]4(C)[C@@]3(F)[C@@H](O)C[C@]2(C)[C@@]1(O)C(=O)CO` (stereo not given in full) was run?
**A.** 117%

**Q.** How did the activity remaining turn out when `O=C(O)CCCCC1CCSS1` (stereo not given) was run?
**A.** 103%

**Q.** Which activity remaining does the source give for `CCc1cc(C(N)=S)ccn1` here?
**A.** 105%

**Q.** With `COc1cc(NC(C)CCCN)c2ncccc2c1` (stereo not given) as the molecule, how does the activity remaining read?
**A.** 123%

**Q.** How did the activity remaining turn out when `CCC(CCC(C)C1CCC2C3CC=C4C[C@@H](OC(C)=O)CC[C@]4(C)C3CC[C@]12C)C(C)C` (stereo not given in full) was run?
**A.** 114%

**Q.** For `CCN(CC)CCNc1ccc(CO)c2sc3ccccc3c(=O)c12`, which activity remaining is on record?
**A.** 114%

**Q.** With `COc1c(O)cccc1O` as the molecule, how does the activity remaining read?
**A.** 87.7%

**Q.** With `C[C@]12C=CC(=O)C=C1CCC1C2[C@@H](O)C[C@@]2(C)C1CC[C@]2(O)C(=O)COP(=O)(O)O` (stereo not given in full) as the molecule, how does the activity remaining read?
**A.** 117%

**Q.** For `Cc1ccccc1OCC(O)CO` (stereo not given), which activity remaining is on record?
**A.** 95.2%

**Q.** How did the activity remaining turn out when `C[C@H]1[C@H](C)CC[C@]2(C(=O)O)CC[C@]3(C)C(=CCC4[C@@]5(C)C[C@@H](O)[C@H](O)[C@@](C)(CO)C5[C@H](O)C[C@]43C)[C@H]12` (stereo not given in full) was run?
**A.** 110%

**Q.** Which activity remaining does the source give for `CCCCCc1c2c(cc(O)c1C(=O)O)OC(=O)c1c(cc(OC)cc1C(=O)CCCC)O2` here?
**A.** 121%

**Q.** With `Cc1ccc2c(c1)CC[C@H]1CC(=O)CC[C@]21C` as the molecule, how does the activity remaining read?
**A.** 112%

**Q.** Which activity remaining does the source give for `COc1cc2c(cc1OC)[C@@H]1C(=O)c3ccc4c(c3O[C@@H]1CO2)C=CC(C)(C)O4` here?
**A.** 118%

**Q.** `OCC(O)C(O)C(O)C(O)C(O)CO` (stereo not given) was tested. Which activity remaining did it give?
**A.** 93%

**Q.** For `CC(=O)O[C@@H]1CC2C(C)(C)[C@H](O)C[C@H](O)[C@]2(C)C2CC[C@@]3(C)C(=CC(=O)O[C@H]3c3ccoc3)[C@@]21C` (stereo not given in full), which activity remaining is on record?
**A.** 102%
